Experimental data taken from the supplement of paper PMC11001985.

The targets below were run with C#CCNC(=O)CCSSCCC(=O)NCCc1ccc(C=O)c(C=O)c1 (assay: lysine labeling ratio R10:1 (500 µM / 50 µM probe), SILAC-ABPP in living cells; higher = lower intrinsic lysine reactivity toward the probe, active = 2 or less). Conditions: HeLa; probe concentrations 500 vs 50 µM.
Procedure, shortened: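 With forward and reverse label swaps, light and heavy SILAC HeLa cells, alive and in PBS at room temperature, were exposed to either 500 µM or 50 µM of an alkyne-tagged lysine probe bearing a disulfide link. After mixing, lysates were clicked to biotin-azide, cut with trypsin, pulled down on neutravidin, freed with DTT, alkylated and analysed on a TIMS-TOF Pro by LC-MS/MS. The per-lysine value R is the median over forward and reverse replicates of the filtered median high-probe/low-probe MS1 peptide ratio. It is capped at 20.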

Chain of UniProt Q15149 (Q15149 whole entry): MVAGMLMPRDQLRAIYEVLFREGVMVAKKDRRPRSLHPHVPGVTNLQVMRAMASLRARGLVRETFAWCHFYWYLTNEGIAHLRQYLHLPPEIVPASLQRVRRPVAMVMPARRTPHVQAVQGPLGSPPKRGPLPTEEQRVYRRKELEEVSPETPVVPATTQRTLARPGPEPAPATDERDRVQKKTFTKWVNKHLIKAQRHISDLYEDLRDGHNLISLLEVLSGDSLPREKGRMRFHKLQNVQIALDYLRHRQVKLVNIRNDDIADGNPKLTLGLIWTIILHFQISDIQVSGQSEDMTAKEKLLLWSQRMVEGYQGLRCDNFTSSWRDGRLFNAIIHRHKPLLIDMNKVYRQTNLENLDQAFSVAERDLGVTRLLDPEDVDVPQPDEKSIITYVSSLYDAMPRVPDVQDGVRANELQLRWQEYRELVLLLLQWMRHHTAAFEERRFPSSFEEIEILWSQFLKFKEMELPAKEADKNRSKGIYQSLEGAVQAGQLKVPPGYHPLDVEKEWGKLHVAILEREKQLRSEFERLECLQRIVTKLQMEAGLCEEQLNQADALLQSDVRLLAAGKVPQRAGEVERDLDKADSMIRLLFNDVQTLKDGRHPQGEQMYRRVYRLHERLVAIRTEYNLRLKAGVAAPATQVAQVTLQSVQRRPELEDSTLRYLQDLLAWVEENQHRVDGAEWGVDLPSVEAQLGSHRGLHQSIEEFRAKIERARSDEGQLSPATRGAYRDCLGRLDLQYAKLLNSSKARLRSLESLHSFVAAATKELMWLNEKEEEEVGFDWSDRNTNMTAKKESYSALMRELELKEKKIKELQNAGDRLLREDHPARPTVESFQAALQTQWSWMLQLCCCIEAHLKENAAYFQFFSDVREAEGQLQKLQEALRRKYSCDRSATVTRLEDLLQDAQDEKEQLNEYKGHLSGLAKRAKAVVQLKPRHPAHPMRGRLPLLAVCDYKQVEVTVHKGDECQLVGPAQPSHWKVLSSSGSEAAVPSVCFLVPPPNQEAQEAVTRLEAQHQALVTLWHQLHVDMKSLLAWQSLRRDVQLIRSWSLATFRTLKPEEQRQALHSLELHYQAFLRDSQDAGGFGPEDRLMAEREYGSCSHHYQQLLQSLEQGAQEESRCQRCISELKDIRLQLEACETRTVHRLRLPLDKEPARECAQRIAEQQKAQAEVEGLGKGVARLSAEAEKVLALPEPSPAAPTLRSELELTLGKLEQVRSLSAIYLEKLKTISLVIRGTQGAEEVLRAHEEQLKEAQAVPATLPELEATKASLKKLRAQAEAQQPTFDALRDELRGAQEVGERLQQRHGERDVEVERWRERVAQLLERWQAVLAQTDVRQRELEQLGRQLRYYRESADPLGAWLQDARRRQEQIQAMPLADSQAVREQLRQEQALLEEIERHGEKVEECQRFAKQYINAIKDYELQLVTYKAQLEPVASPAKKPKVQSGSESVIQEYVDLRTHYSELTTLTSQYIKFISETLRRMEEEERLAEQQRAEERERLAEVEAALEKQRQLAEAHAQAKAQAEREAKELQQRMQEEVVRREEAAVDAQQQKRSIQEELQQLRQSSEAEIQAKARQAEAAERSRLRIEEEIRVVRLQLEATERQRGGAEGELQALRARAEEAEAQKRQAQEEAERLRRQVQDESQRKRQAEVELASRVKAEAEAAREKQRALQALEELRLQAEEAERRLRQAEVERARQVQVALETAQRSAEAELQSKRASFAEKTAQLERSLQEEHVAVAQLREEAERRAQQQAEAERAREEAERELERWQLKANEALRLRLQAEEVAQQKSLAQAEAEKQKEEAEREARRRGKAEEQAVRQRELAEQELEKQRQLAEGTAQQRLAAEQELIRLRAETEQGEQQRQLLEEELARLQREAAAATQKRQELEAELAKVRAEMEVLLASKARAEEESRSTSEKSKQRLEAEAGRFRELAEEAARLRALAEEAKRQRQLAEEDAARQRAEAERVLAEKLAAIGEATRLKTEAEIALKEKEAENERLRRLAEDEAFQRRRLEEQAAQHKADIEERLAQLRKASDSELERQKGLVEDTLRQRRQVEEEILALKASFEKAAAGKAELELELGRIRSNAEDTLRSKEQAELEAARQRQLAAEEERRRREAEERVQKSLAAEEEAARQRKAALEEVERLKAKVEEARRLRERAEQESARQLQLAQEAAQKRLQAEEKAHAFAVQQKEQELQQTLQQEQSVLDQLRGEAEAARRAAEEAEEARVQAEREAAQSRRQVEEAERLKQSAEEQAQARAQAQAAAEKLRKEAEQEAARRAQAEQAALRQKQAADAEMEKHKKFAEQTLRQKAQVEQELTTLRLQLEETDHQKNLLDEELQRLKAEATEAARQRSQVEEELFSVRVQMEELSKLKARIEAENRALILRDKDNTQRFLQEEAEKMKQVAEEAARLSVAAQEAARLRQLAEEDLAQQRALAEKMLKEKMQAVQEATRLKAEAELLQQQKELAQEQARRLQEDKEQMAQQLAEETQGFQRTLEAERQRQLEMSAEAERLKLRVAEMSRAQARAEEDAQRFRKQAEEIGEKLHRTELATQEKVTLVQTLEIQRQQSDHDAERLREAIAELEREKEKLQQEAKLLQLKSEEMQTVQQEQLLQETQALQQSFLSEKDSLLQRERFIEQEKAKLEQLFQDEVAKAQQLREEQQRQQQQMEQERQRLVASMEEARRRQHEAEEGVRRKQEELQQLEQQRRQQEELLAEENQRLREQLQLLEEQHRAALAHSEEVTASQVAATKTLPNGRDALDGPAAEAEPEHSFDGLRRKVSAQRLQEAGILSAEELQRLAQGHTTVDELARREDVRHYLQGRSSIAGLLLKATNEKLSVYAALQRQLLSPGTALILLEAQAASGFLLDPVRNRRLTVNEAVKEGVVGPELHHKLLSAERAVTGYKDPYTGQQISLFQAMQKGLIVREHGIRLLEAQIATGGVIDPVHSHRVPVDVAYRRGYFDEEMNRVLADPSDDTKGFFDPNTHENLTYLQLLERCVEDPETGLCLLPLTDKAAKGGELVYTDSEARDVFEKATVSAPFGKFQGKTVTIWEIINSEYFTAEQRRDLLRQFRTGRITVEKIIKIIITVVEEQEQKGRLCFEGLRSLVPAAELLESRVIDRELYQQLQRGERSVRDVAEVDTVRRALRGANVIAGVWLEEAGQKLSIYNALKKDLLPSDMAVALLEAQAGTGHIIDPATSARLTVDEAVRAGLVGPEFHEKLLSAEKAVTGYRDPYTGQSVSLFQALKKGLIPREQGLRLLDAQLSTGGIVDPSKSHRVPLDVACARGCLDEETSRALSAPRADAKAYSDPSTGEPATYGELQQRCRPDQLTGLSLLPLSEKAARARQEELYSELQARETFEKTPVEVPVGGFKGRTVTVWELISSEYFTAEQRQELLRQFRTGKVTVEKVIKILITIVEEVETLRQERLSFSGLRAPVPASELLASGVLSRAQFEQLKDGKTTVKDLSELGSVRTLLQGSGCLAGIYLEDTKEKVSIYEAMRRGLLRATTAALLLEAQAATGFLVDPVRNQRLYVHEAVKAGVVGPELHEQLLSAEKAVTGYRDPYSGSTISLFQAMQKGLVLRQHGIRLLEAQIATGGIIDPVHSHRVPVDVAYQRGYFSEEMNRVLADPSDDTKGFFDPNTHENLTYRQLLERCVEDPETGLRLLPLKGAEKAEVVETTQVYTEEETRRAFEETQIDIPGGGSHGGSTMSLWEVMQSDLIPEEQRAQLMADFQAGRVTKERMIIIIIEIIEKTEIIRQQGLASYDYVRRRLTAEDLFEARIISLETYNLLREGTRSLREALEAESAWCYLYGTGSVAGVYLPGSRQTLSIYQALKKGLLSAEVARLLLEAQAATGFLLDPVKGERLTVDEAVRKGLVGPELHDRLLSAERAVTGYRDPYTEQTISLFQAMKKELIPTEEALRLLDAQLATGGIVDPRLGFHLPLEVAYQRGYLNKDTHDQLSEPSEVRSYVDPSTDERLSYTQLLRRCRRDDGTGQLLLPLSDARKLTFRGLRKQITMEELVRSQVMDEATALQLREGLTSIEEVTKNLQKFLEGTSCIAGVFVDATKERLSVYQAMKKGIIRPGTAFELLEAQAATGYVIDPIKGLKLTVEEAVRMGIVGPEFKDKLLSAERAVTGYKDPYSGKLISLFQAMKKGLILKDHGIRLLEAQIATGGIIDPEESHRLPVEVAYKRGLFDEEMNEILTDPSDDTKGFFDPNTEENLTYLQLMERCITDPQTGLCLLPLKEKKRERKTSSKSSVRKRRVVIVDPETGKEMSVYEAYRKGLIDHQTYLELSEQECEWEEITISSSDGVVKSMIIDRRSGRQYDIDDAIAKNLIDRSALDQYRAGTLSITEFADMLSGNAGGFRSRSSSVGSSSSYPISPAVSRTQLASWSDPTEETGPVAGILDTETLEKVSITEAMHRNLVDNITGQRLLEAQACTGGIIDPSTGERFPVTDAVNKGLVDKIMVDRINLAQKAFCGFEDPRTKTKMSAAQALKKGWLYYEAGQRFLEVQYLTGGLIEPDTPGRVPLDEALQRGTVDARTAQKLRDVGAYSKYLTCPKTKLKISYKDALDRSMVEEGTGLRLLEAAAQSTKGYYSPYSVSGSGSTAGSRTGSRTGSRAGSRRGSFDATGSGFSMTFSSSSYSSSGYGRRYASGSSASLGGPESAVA
Chain of UniProt P10321 (P10321 whole entry, one chain of several): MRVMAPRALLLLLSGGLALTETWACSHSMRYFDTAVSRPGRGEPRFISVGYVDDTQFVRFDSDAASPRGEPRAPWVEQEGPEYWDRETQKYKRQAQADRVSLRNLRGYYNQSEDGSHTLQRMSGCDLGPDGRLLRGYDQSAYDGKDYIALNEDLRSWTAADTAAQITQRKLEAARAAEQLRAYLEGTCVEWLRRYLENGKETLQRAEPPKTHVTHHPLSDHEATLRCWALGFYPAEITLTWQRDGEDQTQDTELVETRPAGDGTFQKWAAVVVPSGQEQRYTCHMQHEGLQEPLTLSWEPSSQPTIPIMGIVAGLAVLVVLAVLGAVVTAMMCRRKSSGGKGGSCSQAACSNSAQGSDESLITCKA

Lysine labeling ratio R10:1, active:
AHCY (lysine site: K20) (UniProt P23526) 1.54
CSPG4 (lysine site: K1711) (UniProt Q6UVK1) 0.655
STOML2 (lysine site: K187) (UniProt Q9UJZ1) 1.1
ECH1 (lysine site: K83) (UniProt Q13011) 1.59
SPTAN1 (lysine site: K2000) (UniProt Q13813) 0.553
MSLN (lysine site: K307) (UniProt Q13421) 1.74
PTPRS (lysine site: K144) (UniProt Q13332) 1.57
FAM120A (lysine site: K673) (UniProt Q9NZB2) 1.15
ACTN4 (lysine site: K331) (UniProt O43707) 1.71
THBS1 (lysine site: K968) (UniProt P07996) 1.48
RUVBL1 (lysine site: K182) (UniProt Q9Y265) 0.748
VDAC1 (lysine site: K61) (UniProt P21796) 1.88

Lysine labeling ratio R10:1, inactive:
ATP1B1 (lysine site: K111) (UniProt P05026) 2.14
BPTF (lysine site: K609) (UniProt Q12830) 8.91
HNRNPU (lysine site: K592) (UniProt Q00839) 2.21
CACNA2D1 (lysine site: K634) (UniProt P54289) 3.07
CD46 (lysine site: K227) (UniProt P15529) 6.48
LAMB2 (lysine site: K1720) (UniProt P55268) 5.02
FLNB (lysine site: K1221) (UniProt O75369) 3.74
FAT1 (lysine site: K101) (UniProt Q14517) 2.6
ATP1B1 (lysine site: K134) (UniProt P05026) 6.75
ARPC2 (lysine site: K275) (UniProt O15144) 2.12
SDC2 (lysine site: K134) (UniProt P34741) 3.52
Q95604 (lysine site: K210) (UniProt P10321) 6.33
Q95604 (lysine site: K145) (UniProt P10321) 2.39
UniProt Q15149 (lysine site: K195) 4.55
DSG2 (lysine site: K72) (UniProt Q14126) 2.67
ANPEP (lysine site: K205) (UniProt P15144) 2.56
UniProt P62805 (lysine site: K78) 8.41
ITGA5 (lysine site: K978) (UniProt P08648) 4.71
LAMA5 (lysine site: K255) (UniProt O15230) 2.33
UniProt P61978 (lysine site: K179) 3.68
UniProt P49720 (lysine site: K77) 2.88
ITGAV (lysine site: K149) (UniProt P06756) 4.46
FAT4 (lysine site: K2215) (UniProt Q6V0I7) 3.48
FOLR1 (lysine site: K136) (UniProt P15328) 7.36
UniProt Q16363 (lysine site: K1330) 2.83
UniProt Q15149 (lysine site: K1401) 3.7
RPL3 (lysine site: K272) (UniProt P39023) 2.04
UniProt Q15149 (lysine site: K3925) 3.1
